An excerpt weighted towards active compounds, which were near 7.9% of everything screened.
KB-V1 cytotox – kills drug-selected multidrug resistant KB-V1 cells; 3.4% of 400,000 active; KB-V1 MDR cells viability, CellTiter-Glo, 72 h; Potency, µM (series often up to 46.1 µM), most hits filed as cytotoxic; also: % is scaled to controls: 0 for no effect and ±100 for the full control effect; nearly all actives have a fitted effect of over 60% in size
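KB-V1, DMEM (no phenol red) + 10% FBS; cpd pin-transferred, titration series; 72 h, 37 degrees C; CellTiter-Glo, luminescence. Data normalized, curve-fit.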
KB-3-1 cytotox – KB-3-1 parental cell cytotoxicity | KB-3-1 viability, CellTiter-Glo ATP luminescence, 72 h | Potency, µM (top dose mostly 46.1 µM), most hits filed as cytotoxic | 1.4% of 400,000 active | AID 1347075; also: % is scaled to controls: 0 for no effect and ±100 for the full control effect; nearly all actives have a fitted effect of over 60% in size
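Cells are dispensed, compounds pinned in, plates held at 37 °C for 72 h, then CellTiter-Glo is added and luminescence read after 10 minutes. Cell line: parental KB-3-1 in phenol-red-free DMEM, 10% FBS.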
MCF10A rerep – induces DNA re-replication in MCF 10a normal breast cells. 2.9% of 350,000 active. MCF 10A DNA re-replication, Hoechst nuclear intensity, 48 h. Potency, µM (highest dose often 46.1 µM), for the others: at the top dose activity, positive = re-replication, usual class: activators; also: % of control where 0% means no effect; nearly all actives have a fitted effect of over 50% in size
SW480 rereplic – DNA re-replication induction in SW480 cells; Potency, µM (highest dose often 46.1 µM), inactives show at the top dose re-replication activation, usual class: activators; 1.8% of 340,000 active; SW480 DNA re-replication, Hoechst DNA content imaging, 48 h; also: % of control where 0% means no effect; nearly all actives have a fitted effect of over 55% in size
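Hoechst fluorescence of nuclei (405 nm excitation, 500-530 nm emission) measured by plate-scanning imager after 48 hr compound exposure at 37 C; re-replication scored as increased number of nuclei with elevated intensity.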
HT1080NT lethal – kills 2HG-producing HT-1080-NT fibrosarcoma cells | HT-1080-NT fibrosarcoma viability, CellTiter-Glo ATP luminescence, 48 h | 1.6% of 360,000 active | Potency, µM (series often up to 46.1 µM), for inactives: at the top dose activity, negative = less viability, most hits filed as cytotoxic;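 also: NT is the 2HG producing partner of a matched IDH1 knockdown line; 0% = DMSO-treated cells and -100% = media-only wells without cells; nearly all actives have a fitted effect of over 55% in size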
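Luminescent CellTiter-Glo readout after 48 hours of compound exposure at 37 degrees C defined viability of HT-1080-NT cells. Activity was normalized to DMSO wells and cell-free media wells; concentration-response curves were fitted and assigned curve classes.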
HT1080 IDH1KD tx – kills HT-1080 cells with IDH1 knockdown; HT-1080 IDH1 knockdown viability, ATP luminescence, 48 h; AID 686971; Potency, µM (series often up to 46.1 µM), inactives show at the highest dose activity, negative = toxicity, most hits filed as cytotoxic; 2% of 360,000 active;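 also: 0% = DMSO wells and -100% = cell-free medium wells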
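Cytotoxicity counter-line: IDH1KD HT-1080, 48 h, CellTiter-Glo. Curves classed by r2, magnitude and activity.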
An asterisk follows results filed as active; i = inactive; ? = inconclusive; . = not tested or not shown; [ ] = dose if it differs, or a comment. Calls follow the shape of the dose curve; as a rule, active = well fitted curve in the direction sought with a large enough effect; inconclusive = small, poorly fitted or top-dose-only effect, or another doubt; inactive = no such curve, though single readings can be large; an effect the other way counts as inactive or inconclusive. Potency is read from the fitted curve at half-maximal effect.

SMILES | KB-V1 cytotox | KB-3-1 cytotox | MCF10A rerep | SW480 rereplic | HT1080NT lethal | HT1080 IDH1KD tx
Cc1ccc(-c2noc(CCC(=O)Nc3ccccc3C)n2)cc1 | 16.4µM* | i | 35.6% | -0.7% | ? | -26.7%
Cc1ccccc1OCC(=O)Nc1ccc(C)c(S(=O)(=O)N2CCCCCC2)c1 | 11.6µM* | i | 15.8% | -4.5% | 0.8% | 2.9%
CCOc1cccc2cc(C(=O)N3CCN(C/C=C/c4ccccc4)CC3)c(=O)oc12 | 8.2µM* | i | 1.4% | 0.9% | -4.2% | ?
CCCCNc1c(-c2ccc(OC)c(SC3CCCCC3)c2)nc2cnccn12 | i | i | 16.4µM* | ? | ? | ?
COC(=O)c1ccc(OCC2c3cc(OC)c(OC)cc3CCN2C(=O)COc2ccc(Cl)cc2)cc1 (centres undefined) | i | i | . | . | . | .
COc1cc(NC(=O)N2CCNC2=O)cc(C(=O)Nc2cccc(C(F)(F)F)c2)c1 | i | 10.3µM* | 2.06µM* | 5.17µM* | 4.61µM* | 5.8µM*
CCOC(=O)c1c(C)n(S(=O)(=O)c2ccc(C)cc2)c2ccc(NS(=O)(=O)c3ccc(C)cc3)cc12 | ? | i | . | . | . | .
O=C(/C=C/c1cccc([N+](=O)[O-])c1)c1ccco1 | i | i | 136.2% | ? | -19.4% | 0.2%
O=C(c1ccccc1)c1ccc(N2CCOCC2)c(F)c1 | 20.6µM* | i | -6.0% | -2.0% | 11.7% | -1.9%
O=C(NC1CCCCC1)c1ccc2c(c1)N(Cc1ccc(Cl)cc1)C(=O)c1ccccc1S2(=O)=O | i | i | . | . | . | .
COc1ccc(OC)c(CN2CCC(Cc3ccccc3)CC2)c1 | i | i | 22.3% | 4.8% | ? | -11.3%
CCc1ccc(C(=O)Nc2cccc(-c3nc4cc(C(C)C)ccc4o3)c2)cc1 | i | i | . | . | . | .
O=C(Nc1nc(-c2ccccc2)c(C(=O)c2ccccc2)s1)c1ccc(S(=O)(=O)N2CCCC2)cc1 | 3.66µM* | 16.4µM* | ? | -105.7% | -4.2% | -13.4%
CCOc1ncccc1C(=O)Nc1ccc2c(c1)OCO2 | ? | ? | 18.2% | -1.5% | -0.1% | -11.4%
O=C(N/N=C/c1ccc2ccccc2c1)c1ccc(COc2ccc3c(c2)CCC3)o1 | i | i | ? | 16.5% | ? | ?
Cc1ccc(NC(=O)Cn2c(=O)n(CCCCCC(=O)NCc3ccc(F)cc3)c(=O)c3sccc32)cc1C | i | i | . | . | . | .
CC(C)(C)n1nc(-c2ccc(F)cc2)c2c(N)ncnc21 | i | i | 6.2% | 6.1% | ? | ?
COc1cc(C2C(C(=O)OC(C)C)=C(C)N=C3SCCC(=O)N32)ccc1OCc1ccccc1 (centres undefined) | i | i | . | . | . | .
CCOC(=O)c1ccc(-c2csc(NC(=O)CN3CCC(C)CC3)n2)cc1 | i | i | ? | 5.7% | 25.9µM* | ?
CSc1cc(-c2ccccc2)n(C)c(=O)c1C#N | ? | i | ? | -5.0% | -20.3% | -2.0%
CC(=O)Nc1ccc(Nc2ccc3cc(S(=O)(=O)N4CCCCC4)ccc3n2)cc1 | ? | i | . | . | . | .
CN1CCC(NCCC(c2ccc(F)cc2)c2ccc(Cl)cc2)CC1 (centres undefined) | ? | 16.4µM* | ? | ? | 4.11µM* | 5.17µM*
Cc1ccc(C)c(NC(=O)CSc2nc3c([nH]c4ccccc43)c(=O)n2-c2ccc(F)cc2)c1 | i | i | . | . | . | .
CC(=O)Nc1ccc(C(=O)N/N=C/c2ccccc2OC(=O)c2ccc(Cl)cc2)cc1 | i | ? | 25.0% | -2.6%[9.22 µM] | ? | 23.1µM*
N#CC(c1ccc(Cl)cc1)c1ccc2c(C(F)(F)F)cc(C(F)(F)F)nc2n1 (centres undefined) | ? | ? | ? | ? | 10.3µM* | 14.6µM*
SMILES | KB-V1 cytotox | KB-3-1 cytotox | MCF10A rerep | SW480 rereplic | HT1080NT lethal | HT1080 IDH1KD tx
CC1(C)Cc2c(cnn2-c2ccccc2)-c2c1c1ccccc1n2CC(O)CCl (centres undefined) | ? | ? | ? | -1.5% | 18.4µM* | 20.6µM*
CCOC(=O)c1cnc(-n2cc(C)cn2)nc1Nc1ccccc1OC | 1.84µM* | ? | 18.1% | 10.3% | -3.7% | 27.9%
COc1ccccc1CNC(=O)CCC1N=C2c3ccccc3N=C(SCC(=O)NCCc3ccc(OC)c(OC)c3)N2C1=O (centres undefined) | i | i | . | . | . | .
CCN1C=C(Cc2ccccc2C)C2=C(C1)C(c1ccccc1C)C(C#N)=C(N)O2 (centres undefined) | 20.6µM* | ? | ? | ? | ? | ?
COc1ccc(-c2cnc3c(NC(C)=O)cc(-c4cccc(C(=O)NCCN(C)C)c4)cn23)cc1OC | i | i | . | . | ? | 32.6µM*
CCn1c(SCC(=O)Nc2oc(-c3ccccc3)c(-c3ccccc3)c2C#N)nnc1-c1ccco1 | ? | i | ? | 8.9% | -8.4% | -14.0%
CCOC(=O)C1=CN(Cc2ccc(OC)cc2)C=C(C(=O)OCC)C1c1cccs1 | ? | i | 18.4µM* | ? | -4.3% | 1.4%
CS(=O)(=O)N1CCCC(C(=O)NCCc2ccccc2)C1 (centres undefined) | i | i | ? | 16.4µM* | 20.6% | 2.3%
O=C(CCCCn1c(=O)c2ccccc2n(Cc2ccccc2F)c1=O)NCc1ccccc1Cl | i | i | . | . | . | .
COc1cc(C(=O)N/N=C(\C)Cc2ccccc2)cc(OC)c1OC | i | i | 2.06µM* | 2.59µM* | 1.16µM* | 1.03µM*
O=C(c1cccn2c(=O)c3ccccc3nc12)N1CCN(c2ccccn2)CC1 | 9.2µM* | i | -1.5% | -17.2% | 24.0% | 4.5%
CC1=CCC(C(C)(C)O)CC1 (centres undefined) | . | . | 6.1% | 0.4% | . | .
Cc1ccc(OCC(=O)Nc2cc(-c3nn4c(C)nnc4s3)ccc2C)cc1 | ? | 18.4µM* | -4.3% | -9.2% | 2.3% | 8.9%
Clc1ccc(OCCCN2CCc3ccccc3C2)c(Br)c1 | i | i | 7.8% | 1.3% | -22.5% | -10.4%
O=c1[nH]c(CN2CCN(c3ccc([N+](=O)[O-])cc3)CC2)nc2ccsc12 | 18.4µM* | 16.4µM* | -2.6% | 0.5% | -23.7% | -20.8%
Cc1ccc(C(=O)/C=C/c2cn(CC(O)CN3CCOCC3)c3ccccc23)cc1 (centres undefined) | i | ? | 13µM* | 20.6µM* | ? | ?
Cn1c2c(c(=O)n(C)c1=O)C(c1cc(Br)ccc1F)CC(=O)N2 (centres undefined) | i | i | . | . | . | .
COC(=O)N/N=C/c1ccc(-c2ccccc2Cl)o1 | 6.51µM* | ? | 0.5% | -6.8% | -18.8% | -11.1%
CCCc1nc2ccccc2n1Cc1ccccc1OC | 14.6µM* | ? | 4.3% | -1.5% | ? | -2.0%
COc1ccc(-c2cc(C(F)(F)F)nc(NCc3cccs3)n2)cc1 | i | i | -0.7% | 6.5% | ? | ?

Screening data (PubChem BioAssay)
